From PubChem BioAssay
Most compounds without a hit are left out; they make up all but 31% or so of the library.
CYP2C19 inhib = blockers of cytochrome P450 2C19 activity – biochemical, luminescence, ADME assay, primary screen; P33261; inhibition, % at 5 µM; 96,000 compounds, 21% hits; CYP2C19 Supersomes, luciferin-H EGE luminescence, 30 min;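 active means CYP2C19 inhibition above a set limit at 5 µM in the primary screen, cut at about 50% in these data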
Target sequence (P33261 whole entry, looked up): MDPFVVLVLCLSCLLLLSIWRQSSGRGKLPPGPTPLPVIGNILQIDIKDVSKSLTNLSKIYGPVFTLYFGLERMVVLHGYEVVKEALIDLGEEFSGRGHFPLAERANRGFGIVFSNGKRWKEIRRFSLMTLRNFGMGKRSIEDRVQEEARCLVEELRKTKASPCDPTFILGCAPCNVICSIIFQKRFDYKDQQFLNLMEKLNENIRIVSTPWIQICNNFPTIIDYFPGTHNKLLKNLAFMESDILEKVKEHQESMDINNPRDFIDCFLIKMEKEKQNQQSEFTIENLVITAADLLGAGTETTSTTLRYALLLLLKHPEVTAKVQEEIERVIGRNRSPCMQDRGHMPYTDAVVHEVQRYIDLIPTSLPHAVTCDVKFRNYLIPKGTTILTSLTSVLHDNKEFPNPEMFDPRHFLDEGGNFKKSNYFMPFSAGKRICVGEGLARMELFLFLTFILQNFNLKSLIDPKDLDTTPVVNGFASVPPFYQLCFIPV
CYP2C9 inh = blockers of cytochrome P450 2C9 activity – biochemical, luminescence, ADME assay, primary screen; CYP2C9 Supersomes, luciferin-H conversion; inhibition, % at 5 µM; 96,000 compounds, 20% hits;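 active means blocking of liver enzyme CYP2C9 beyond about 50% at 5 µM, limit read from the data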
CYP2C19 act = human CYP2C19 activators, primary screen, biochemical, luminescence; activation factor at 5 µM; recombinant CYP2C19, luciferin-H EGE luminescence; active compounds read high; 0 = fully inhibited enzyme, 1 = untreated enzyme; AID 1025, 2008; 96,000 tested, under 10 active; Cytochrome P450 2C19 (Homo sapiens), P33261;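 active means activation factor of at least 2 at 5 µM in the primary screen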
CYP2C9 act = human CYP2C9 activators, primary screen, biochemical, luminescence; 96,000 compounds, 1.4% hits; AID 1024, 2008; activation factor at 5 µM; recombinant CYP2C9, luciferin-H conversion; active compounds read high; factor 1 = untreated enzyme, 0 = blocked; Cytochrome P450 2C9 (Homo sapiens), P11712;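 active means activation factor of 2 or more for CYP2C9 at a 5 µM dose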
Numbers stand for hits; . = inactive.

SMILES	CYP2C19 inhib	CYP2C9 inh	CYP2C19 act	CYP2C9 act
C=CCn1c(=O)c2ccccc2n2c(SCc3nc4ccccc4s3)nnc12	62.2	.	.	.
O=C(c1cc(-c2cccs2)on1)N1CCN(c2ccc(F)cc2)CC1	.	.	.	.
CC(C)[C@@H](C(=O)OCC(=O)Nc1ccc2c(c1)OCO2)N1C(=O)c2ccccc2C1=O	58	.	.	.
COC(=O)C1=C(C)N=C2SC(C)C(=O)N2C1/C=C/c1ccccc1OC (stereo not given)	81	63	.	.
CCC(C)C(=O)Nc1nc(C)c(-c2csc(Nc3cc(Cl)ccc3OC)n2)s1 (stereo not given)	.	.	.	.
Cc1cnc(C(=O)Nc2ccc(N3CCN(C(=O)OC(C)(C)C)CC3)cc2)cn1	.	.	.	.
Cc1noc(C)c1COC(=O)c1cc(F)c(F)cc1Cl	76.8	55.0	.	.
O=c1c2ccccc2nc(COc2ccccc2)n1/N=C/c1ccco1	62.0	78.8	.	.
CN/S(=N/S(=O)(=O)c1ccccc1)c1ccc(C)cc1 (stereo not given)	76	.	.	.
O=C(Nc1cccc2cccc(NC(=O)c3ccco3)c12)c1ccco1	69	.	.	.
COc1ccc(C(=O)N2CCN(C(=O)c3ccncc3)CC2)cc1	.	.	.	.
Cc1nn(-c2ccccc2)c2[nH]c(=O)c(CNc3ccc4c(c3)OCCO4)cc12	.	60.8	.	.
COc1nonc1NC(=O)CSc1nc2ccccc2[nH]1	.	.	.	.
O=C(COc1ccc(S(=O)(=O)N2CCCCC2)cc1)NCc1cccnc1	.	59.8	.	.
Cc1ccc(NC(=O)C2C3C=CC4(CN(Cc5cccnc5)C(=O)C24)O3)cc1 (stereo not given)	.	.	.	.
O=C(COc1ccccc1)N1CCN(C(=O)Cc2ccccc2)CC1	.	.	.	.
O=C(C1CCN(S(=O)(=O)N2CCOCC2)CC1)N1CCN(c2ccccc2)CC1	.	.	.	.
COc1ccccc1-c1nnc(NC(=O)c2ccc(S(=O)(=O)N(C)C)cc2)o1	.	.	.	.
CCC(C)NC(=O)NC(=O)N(C1CCCCC1)S(C)(=O)=O (stereo not given)	.	.	.	.
CC(=O)NN1C(=O)c2ccc(Oc3cccc([N+](=O)[O-])c3)cc2C1=O	.	.	.	.
CCCC(CCC)C(=O)Nc1ccncc1	90.6	78.8	.	.
O=C(CCc1ccccc1)Nc1c(F)c(F)c(F)c(F)c1F	.	.	.	.
CC/C(=C\C(=O)c1ccncc1)Nc1ccc(Br)cc1	99	89	.	.
CC1S/C(=C(\C#N)C(=O)NCc2ccco2)N(Cc2ccco2)C1=O (stereo not given)	.	.	.	.
CCCCN(CC)S(=O)(=O)c1ccc(C(=O)Nc2nnc(-c3ccccc3Cl)o2)cc1	.	69	.	.
SMILES	CYP2C19 inhib	CYP2C9 inh	CYP2C19 act	CYP2C9 act
COc1ccc(OC)c(C2C(C(=O)Nc3ccc(F)cc3)=C(C)Nc3nc(CCCO)nn32)c1 (stereo not given)	.	.	.	.
CCOc1ccc(-n2c(SCC(=O)Nc3cc(C)on3)nnc2-c2c[nH]c3ccccc23)cc1	.	.	.	.
O=C(c1ccncc1)N1CCN(c2ccc(F)cc2)CC1	91.4	.	.	.
Nn1c(-c2ccccn2)nnc1-c1ccccn1	.	.	.	.
CCOC(=O)N1CCC(N2CCN(S(=O)(=O)CC)CC2)CC1	.	.	.	.
CCC(C)n1c(SCC(=O)NC(=O)Nc2ccc3c(c2)OCCO3)nc2ccccc2c1=O (stereo not given)	.	90.4	.	.
NC(=O)c1ccc(NS(=O)(=O)c2ccccc2F)cc1	.	.	.	.
C=CCOc1c(CNc2cccc(C(=O)O)c2)cccc1OC	.	.	.	.
Cc1ccc(O)c(C(=O)c2cnc3c(c2)CN(CCC(C)C)C(=O)N3)c1	.	64	.	.
O=C(Nc1nc(-c2cc3ccccc3oc2=O)cs1)c1ccco1	.	.	.	.
Cc1ccccc1N1CCN(c2ncnc3c2cnn3Cc2ccc(Cl)cc2)CC1	.	76	.	.
COc1ccccc1N1CCN(C(=O)CN(c2cc(C)cc(C)c2)S(C)(=O)=O)CC1	.	.	.	.
Cc1ccccc1-n1c(-c2cccnc2)n[nH]c1=S	.	.	.	.
CC1=C(C#N)C(Nc2ccc(Cl)cn2)(C(F)(F)F)C(=O)N1 (stereo not given)	83	.	.	.
O=C(Nc1cccc(-c2cnc3ccccc3n2)c1)c1cccc(NC(=O)c2ccco2)c1	69	75	.	.
COC(=O)CN(c1cc(OC)ccc1OC)S(=O)(=O)c1ccc(OC)c(OC)c1	95	63	.	.
CCOc1ccc(-n2c(SCC(=O)NCc3ccco3)nnc2-c2c[nH]c3ccccc23)cc1	.	60	.	.
Cc1cc(C)cc(NS(=O)(=O)c2ccc3[nH]c(=O)[nH]c3c2)c1	.	.	.	.
Cc1ccc(C)c(NC(=O)CSc2nnc(-c3ccccc3)o2)c1	56	.	.	.
O=C(c1ccccc1)N1CCN(CC2CC=CCC2)CC1 (stereo not given)	57.0	77.8	.	.
Cc1ccc(C(=O)Cn2c(C(=O)/C=C/c3ccccc3)nc3ccccc32)cc1	.	.	.	.
COCCOC(=O)c1c(C)n(C)c2ccc(OC(=O)C3CC3)cc12	.	.	.	.
COCCN(C(=O)CCCC(=O)Nc1ccccn1)C(C(=O)NC1CCCC1)c1ccc(C)cc1 (stereo not given)	.	.	.	.
O=[N+]([O-])c1c(C(Cl)Cl)nn(-c2ccccc2)c1N1CCCC1	56	.	.	.
CCOc1ccc(N=c2oc3cc(O)ccc3cc2C(=O)NCC2CCCO2)cc1 (stereo not given)	.	.	.	.
SMILES	CYP2C19 inhib	CYP2C9 inh	CYP2C19 act	CYP2C9 act
N#CC(/C(=N/S(=O)(=O)c1cccs1)c1ccccc1)c1nc2ccccc2[nH]1 (stereo not given)	.	95	.	.
CCOC(=O)N1CCN(CC(=O)Nc2c(C(=O)OC)[nH]c3cccc(Cl)c23)CC1	.	.	.	.
COc1ccccc1-c1cc(C(=O)N/N=C/c2ccc(C)s2)c2ccccc2n1	75	100	.	.
CC1CCN(S(=O)(=O)c2ccc(S(=O)(=O)NCC(=O)C(C)(C)C)cc2)CC1	.	.	.	.
O=C1NCN(c2ccccc2)C12CCN(c1nnnn1-c1ccccc1)CC2	58	.	.	.
CCOC(=O)c1c(NC(=O)CSc2nnc3c(n2)[nH]c2ccc(F)cc23)sc(C(C)=O)c1C	64	76	.	.
CCC(=O)Nc1sc2c(c1C#N)CCCCC2	.	.	.	.
C=CCn1c(SCc2nc3ccccc3[nH]2)nnc1-c1ccccn1	97	.	.	.
CCCCNS(=O)(=O)c1ccc(OC)c(Cl)c1Cl	51.5	.	.	.
Cc1ccsc1/C=N/N1CCN(C2c3ccccc3-c3ccccc32)CC1	.	88	.	.
O=S(=O)(c1ccc(NC2CCCCC2)cc1)N1CCOCC1	.	.	.	.
O=C(CSc1nnc2scc(-c3ccc(Cl)cc3)n12)NCc1ccc2c(c1)OCO2	.	.	.	.
